# Data reported in PubChem BioAssay (NCI).
# Several values for one entry are separate records, joined by “and”; a condition that tells them apart may be missing. Equal entries are not always repeated. The panel holds about 79,000 compounds, 15% with a hit somewhere; the sample as a whole holds those more often. A number with no mark means an inactive call. Activity calls are given as the source filed them. Rule as the data show it: active = growth inhibition above about 70%; inactive = the rest.
# Assay: NCI Yeast Anticancer Drug Screen. Data for the rad50 strain (AID 155);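 also: 0% = growth of vehicle-only cultures of the same strain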
# Conditions: S. cerevisiae rad50 strain growth inhibition; at 50.0 µM; active compounds read high
# Method in brief: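 Relative growth inhibition (compound vs vehicle) was measured in yeast with a defined repair-gene alteration.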
row,SMILES,growth inhibition
1,CC1(c2ccccc2)CCC(=O)NC1=O (stereo not given),7.2%
2,C(#Cc1ccccc1)c1ccccc1.[C-]#[O+].[C-]#[O+].[C-]#[O+].[C-]#[O+].[C-]#[O+].[C-]#[O+].[Co].[Co],42.4%
3,CCN1CCC(OC(=O)c2ccccc2)(c2nccc3ccccc23)CC1,-5.85%
4,COC(=O)c1ccccc1NP(=O)(O)Oc1ccccc1 (tested in a mixture with another compound),9.7%
5,O=C1NN(c2ccccc2)C(=O)C1c1ccccc1 (stereo not given),24.2%
6,COc1ccc2c3c1OC1C(C)(O)C(O)CC4C(C2)N(C)CCC341 (stereo not given),-3.55%
7,CN1CCc2c([nH]c3ccccc23)C1,18.4%
8,CC(C)C1CN1CC(O)Cn1ccnc1[N+](=O)[O-] (stereo not given),-15.2%
9,O=C(Oc1cc(Cl)c(S(=O)(=O)F)cc1Cl)c1ccccc1Cl,93.5% (active)
10,COC(=O)C1(C(=O)OC)Cc2ccc(C)cc2C2=C1C(=O)c1ccccc1C2=O,-25.8%
11,CCC1=C(CC2NCCc3cc(OC)c(OC)cc32)CC2c3ccccc3CCN2C1 (stereo not given),-16.8%
12,NP(=S)(Oc1ccc(Cl)cc1)Oc1ccc(Cl)cc1,96.8% (active)
13,O=C1/C(=C\c2ccccc2)N2CCC1CC2,4.2%
14,NC(C(=O)[O-])C(=O)[O-].NC1CCCCC1N.[Pt+4],7.35%
15,CN(C)CCN=C(N)N[N+](=O)[O-],1.35%
16,CC(C)CCC1(CC[N+](C)(C)C)C(=O)NC(=O)NC1=O,5.95%
17,CC1(C)OC2(C)CCC1C(O)C2N1CCCCC1 (stereo not given),-29.6%
18,CCOC(=O)/C(=C\c1ccc(OC)cc1)[Se]c1ccccc1,50%
19,CC1=CC(=O)CC2(C)CCC(C(C)CC(=O)CC(C)C)CC12OO (stereo not given),89.4% (active) and 88.8% (active)
20,CC1(C)N=C(c2ccccc2)C2(c3ccccc3)N1C2(C)C (stereo not given),-1.8%

row,SMILES,growth inhibition
1,C[N+](C)=c1nc(N2CCc3ccccc3C2)ss1,27%
2,C[C@@H]1C[C@@]2(O[C@@H]2C)C(=O)O[C@@H]2CCN3CC=C(COC(=O)[C@]1(C)O)[C@H]23,-4.5%
3,O=C(CS(=O)(=O)O)Nc1ccccc1,36.8%
4,C[CH2][Sn]1([CH2]C)[O]C(=O)[O][Sn]([CH2]C)([CH2]C)[O]1,-30.1%
5,O=C(OCCOCCOC(=O)C(Cl)(Cl)Cl)C(Cl)(Cl)Cl,-47%
6,CC(C)(C)[SH+]CC[SH+]C(C)(C)C.[C-]#[O+].[C-]#[O+].[C-]#[O+].[C-]#[O+].[Cr],13.6%
7,COC(=O)C1=C(C)N2CCCOC2(C)C(C(=O)OC)C1c1cccc(Cl)c1 (stereo not given),61.4%
8,O=C(O)C(C(=O)O)P(=S)(S)c1ccccc1 (stereo not given),-2.1%
9,C[P+](CCl)(CCl)CCl,5.45%
10,S=C(SSC(=S)N(Cc1ccccc1)Cc1ccccc1)N(Cc1ccccc1)Cc1ccccc1,-1.7%
11,C[CH2][Sn](/[CH]=C/C=C/OC)([CH2]C)[CH2]C,36.5%
12,O=C(O)c1cc[c]([Hg][S]c2ncnc3nc[nH]c23)cc1,99% (active)
13,CCCCCCCC[As](=O)(O)CCCCCCCC,-2.95%
14,C=CP(=O)(OCCCl)OCCCl,24.5%
15,Cc1cc(N(CCCl)CCCl)ccc1CN1CCCN(Cc2ccc(N(CCCl)CCCl)cc2C)C1c1cc(O)cc(Br)c1,43%
16,C[N+](C)(C)CCNP(=O)(Oc1ccccc1)c1ccccc1 (stereo not given),4.15%
17,C/C=C/CC1(c2ccccc2)C(=O)NC(=S)NC1=O,10.2%
18,CCOC(=O)C(Cc1ccc(N(CCCl)CCCl)cc1)NC(=O)CNC(C)=O (stereo not given),2.4%
19,CC(C(=O)O)C(Br)C(=O)O (stereo not given),-9%
20,CC(NC1=NCCO1)c1cccs1 (stereo not given),12.2%

# Assay: NCI Yeast Anticancer Drug Screen. Data for the mec2-1 strain (AID 157)
# Conditions: S. cerevisiae mec2-1 strain, at 50.0 µM, active compounds read high
# Method in brief: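 Mutant yeast (mec2-1) grown with compound; growth inhibition relative to vehicle control reported.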
row,SMILES,growth inhibition
1,CC1(c2ccccc2)CCC(=O)NC1=O (stereo not given),19.6%
2,C(#Cc1ccccc1)c1ccccc1.[C-]#[O+].[C-]#[O+].[C-]#[O+].[C-]#[O+].[C-]#[O+].[C-]#[O+].[Co].[Co],28.1%
3,CCN1CCC(OC(=O)c2ccccc2)(c2nccc3ccccc23)CC1,0.95%
4,COC(=O)c1ccccc1NP(=O)(O)Oc1ccccc1 (tested in a mixture with another compound),-4.05%
5,O=C1NN(c2ccccc2)C(=O)C1c1ccccc1 (stereo not given),28.8%
6,COc1ccc2c3c1OC1C(C)(O)C(O)CC4C(C2)N(C)CCC341 (stereo not given),-4.95%
7,CN1CCc2c([nH]c3ccccc23)C1,-7.3%
8,CC(C)C1CN1CC(O)Cn1ccnc1[N+](=O)[O-] (stereo not given),-17.8%
9,O=C(Oc1cc(Cl)c(S(=O)(=O)F)cc1Cl)c1ccccc1Cl,96% (active)
10,COC(=O)C1(C(=O)OC)Cc2ccc(C)cc2C2=C1C(=O)c1ccccc1C2=O,-10.2%
11,CCC1=C(CC2NCCc3cc(OC)c(OC)cc32)CC2c3ccccc3CCN2C1 (stereo not given),-26.5%
12,NP(=S)(Oc1ccc(Cl)cc1)Oc1ccc(Cl)cc1,65.1%
13,O=C1/C(=C\c2ccccc2)N2CCC1CC2,-18.1%
14,NC(C(=O)[O-])C(=O)[O-].NC1CCCCC1N.[Pt+4],-5.95%
15,CN(C)CCN=C(N)N[N+](=O)[O-],3.75%
16,CC(C)CCC1(CC[N+](C)(C)C)C(=O)NC(=O)NC1=O,-9.85%
17,CC1(C)OC2(C)CCC1C(O)C2N1CCCCC1 (stereo not given),-4.15%
18,CCOC(=O)/C(=C\c1ccc(OC)cc1)[Se]c1ccccc1,-11%
19,CC1=CC(=O)CC2(C)CCC(C(C)CC(=O)CC(C)C)CC12OO (stereo not given),92.3% (active) and 92% (active)
20,CC1(C)N=C(c2ccccc2)C2(c3ccccc3)N1C2(C)C (stereo not given),11.3%

row,SMILES,growth inhibition
1,C[N+](C)=c1nc(N2CCc3ccccc3C2)ss1,37%
2,C[C@@H]1C[C@@]2(O[C@@H]2C)C(=O)O[C@@H]2CCN3CC=C(COC(=O)[C@]1(C)O)[C@H]23,-16.2%
3,O=C(CS(=O)(=O)O)Nc1ccccc1,11.9%
4,C[CH2][Sn]1([CH2]C)[O]C(=O)[O][Sn]([CH2]C)([CH2]C)[O]1,0.95%
5,O=C(OCCOCCOC(=O)C(Cl)(Cl)Cl)C(Cl)(Cl)Cl,-33.1%
6,CC(C)(C)[SH+]CC[SH+]C(C)(C)C.[C-]#[O+].[C-]#[O+].[C-]#[O+].[C-]#[O+].[Cr],-19.1%
7,COC(=O)C1=C(C)N2CCCOC2(C)C(C(=O)OC)C1c1cccc(Cl)c1 (stereo not given),16.6%
8,O=C(O)C(C(=O)O)P(=S)(S)c1ccccc1 (stereo not given),8.6%
9,C[P+](CCl)(CCl)CCl,-6.45%
10,S=C(SSC(=S)N(Cc1ccccc1)Cc1ccccc1)N(Cc1ccccc1)Cc1ccccc1,11.6%
11,C[CH2][Sn](/[CH]=C/C=C/OC)([CH2]C)[CH2]C,47%
12,O=C(O)c1cc[c]([Hg][S]c2ncnc3nc[nH]c23)cc1,98.3% (active)
13,CCCCCCCC[As](=O)(O)CCCCCCCC,-0.3%
14,C=CP(=O)(OCCCl)OCCCl,-0.7%
15,Cc1cc(N(CCCl)CCCl)ccc1CN1CCCN(Cc2ccc(N(CCCl)CCCl)cc2C)C1c1cc(O)cc(Br)c1,24.5%
16,C[N+](C)(C)CCNP(=O)(Oc1ccccc1)c1ccccc1 (stereo not given),5.55%
17,C/C=C/CC1(c2ccccc2)C(=O)NC(=S)NC1=O,-15%
18,CCOC(=O)C(Cc1ccc(N(CCCl)CCCl)cc1)NC(=O)CNC(C)=O (stereo not given),-7.85%
19,CC(C(=O)O)C(Br)C(=O)O (stereo not given),-8.7%
20,CC(NC1=NCCO1)c1cccs1 (stereo not given),-2.15%
